A number with no mark means an inactive call. Results filed as inconclusive are left out. Activity calls are given as the source filed them. Unless noted, the call rests on the fitted dose curve; in most records, active means well fitted curve in the direction sought with a large enough effect in the repeat runs; inconclusive means weak or mixed curves; inactive means no such curve, though single readings can be large; an effect the other way counts as inactive or inconclusive.

Experiment [1] is described as follows: qHTS assay to identify small molecule agonists of the hypoxia (HIF-1) signaling pathway (AID 1224846; active means well fitted activation curve with a large enough effect in the signal ratio in the repeat runs, not every such curve was filed as active; the % refers to the signal ratio). The procedure, abridged: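 Reporter induction in HRE-bla ME-180 cells is taken as agonism: cells sit 5 hrs after plating, receive compounds or DMSO only, incubate 17 hrs at 37C under 5% CO2, and are loaded with CCF4-AM for beta-lactamase FRET measurement.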

The nature of experiment [2]: qHTS assay to identify small molecule agonists of H2AX - cell viability counter screen (AID 1224847; calls by dose curve;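 further: wild-type CHO-K1 cells; top concentration of the series differs between compounds; nearly all actives have a fitted effect of over 30% in size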). A digest of the protocol:
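Cells plated first: CHO-K1, 1000 per well in 10% FBS medium, incubated overnight at 37C. Then 15-point compound titration added (final DMSO 0.76%) for 3 hr. Finally CellTiter-Glo added and luminescence read.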

The nature of experiment [3]: qHTS assay to identify small molecule antagonists of the estrogen related receptor (ERR) signaling pathway from Tox21 library (AID 1224848). Further: nearly all actives have a fitted effect of over 50% in size. The procedure, abridged: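 Luciferase luminescence (ONE-Glo, 30 min room temperature) was the read-out. Cells of the NTP-supplied ERR line, 2,000 per well, were given 6 h at 37 C before compound addition in DMSO and 18 h exposure at 37 C.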
For orientation: qHTS replaces the single test concentration by a dilution series.

The nature of experiment [4]: qHTS assay to identify small molecule agonists of the estrogen related receptor (ERR) signaling pathway from Tox21 library (AID 1224849; calls by dose curve; further: nearly all actives have a fitted effect of over 15% in size). The conditions noted are these: ERR reporter cell line, ONE-Glo luciferase, 18 h; at 92.4 µM (top of the series) unless noted. The procedure, abridged:
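Tox21 compounds tested for ERR agonism in an NTP reporter cell line: 18 h treatment at 37 C, then ONE-Glo luminescence.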

Experiment [5] can be described thus: qHTS RealTime-Glo MT Cell Viability Assay in HepG2 cells - 24 hour (AID 1224867). Further: nearly all actives have a fitted effect of over 50% in size. A digest of the protocol:
(§1)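 qHTS, HepG2, 600 cells/well, RealTime-Glo (NanoLuc + prosubstrate) added with cells; 5 h preincubation; DMSO compound addition; 37 C; luminescence at 0/8/16/24/32/40 h.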

A short description of experiment [6]: qHTS RealTime-Glo MT Cell Viability Assay in HEK293 cells - 32 hour (AID 1224868). Further: nearly all actives have a fitted effect of over 50% in size. Further: potency means the concentration at half of the fitted maximal effect. The procedure, abridged: (§2)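 Assay medium contained NanoLuc luciferase plus cell-permeant prosubstrate, added with HEK293 cells at 600 cells/well. After 5 h at 37 C/5% CO2 compounds were added; plates stayed at 37 C for 40 h with serial luminescence reads.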
A short description of experiment [7]: A CellTox Green Cytotoxicity Assay to monitor cytotoxicity in HEK293 cells - 0 hour (AID 1224869). Further: nearly all actives have a fitted effect of over 50% in size. The procedure, abridged:
(§3)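 Tox21 screen in HEK293: membrane-impermeant cyanine dye fluoresces on binding dead-cell DNA; compound pinned 5 h post-seeding, plates held at 37 C, signal read repeatedly through 40 h.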

The nature of experiment [8]: qHTS RealTime-Glo MT Cell Viability Assay in HepG2 cells - 40 hour (AID 1224870). Further: nearly all actives have a fitted effect of over 50% in size. A digest of the protocol: (§4)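 Real-time viability: cells seeded at 600 per well together with NanoLuc and cell-permeant prosubstrate, compounds added after 5 h incubation. Luminescence tracked at 0, 8, 16, 24, 32 and 40 h of exposure.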
A short description of experiment [9]: A CellTox Green Cytotoxicity Assay to monitor cytotoxicity in HEK293 cells - 40 hour (AID 1224871). Further: nearly all actives have a fitted effect of over 45% in size. A digest of the protocol:
as §3

A short description of experiment [10]: qHTS RealTime-Glo MT Cell Viability Assay in HEK293 cells - 16 hour (AID 1224872). Further: nearly all actives have a fitted effect of over 50% in size. Further: potency means the concentration at half of the fitted maximal effect. The procedure, abridged:
as §2

The nature of experiment [11]: qHTS RealTime-Glo MT Cell Viability Assay in HepG2 cells - 8 hour (AID 1224873). Further: nearly all actives have a fitted effect of over 55% in size. A digest of the protocol: as §4
Experiment [12] is described as follows: qHTS RealTime-Glo MT Cell Viability Assay in HEK293 cells - 40 hour (AID 1224874). Further: nearly all actives have a fitted effect of over 50% in size. Further: potency means the concentration at half of the fitted maximal effect. Particulars: RealTime-Glo luminescence; max response: stronger effect = lower value. The procedure, abridged: (§5)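 HEK293 + NanoLuc + prosubstrate, 600 cells/well; 5 h, 37 C/5% CO2; compound 23 nL in DMSO by pintool; 37 C; luminescence read at 0, 8, 16, 24, 32 and 40 h time points.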
Experiment [13] can be described thus: A CellTox Green Cytotoxicity Assay to monitor cytotoxicity in HEK293 cells - 24 hour (AID 1224875). Further: nearly all actives have a fitted effect of over 45% in size. The procedure, abridged: as §3
A short description of experiment [14]: A CellTox Green Cytotoxicity Assay to monitor cytotoxicity in HepG2 cells - 16 hour (AID 1224876). Further: nearly all actives have a fitted effect of over 45% in size. A digest of the protocol:
(§6)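 Measurements at 0, 8, 16, 24, 32 and 40 h of treatment captured CellTox Green fluorescence in HepG2 cells that had been co-plated with reagent and preincubated 5 h at 37 C/5% CO2.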

Experiment [15] is described as follows: qHTS RealTime-Glo MT Cell Viability Assay in HepG2 cells - 32 hour (AID 1224877). Further: nearly all actives have a fitted effect of over 55% in size. The procedure, abridged:
as §1

A short description of experiment [16]: A CellTox Green Cytotoxicity Assay to monitor cytotoxicity in HepG2 cells - 24 hour (AID 1224878). Further: nearly all actives have a fitted effect of over 45% in size. The procedure, abridged:
as §6

Experiment [17] can be described thus: qHTS RealTime-Glo MT Cell Viability Assay in HEK293 cells - 0 hour (AID 1224880). A digest of the protocol: as §5
Experiment [18] is described as follows: A CellTox Green Cytotoxicity Assay to monitor cytotoxicity in HEK293 cells - 32 hour (AID 1224881). Further: nearly all actives have a fitted effect of over 40% in size. A digest of the protocol:
as §3

Experiment [19] in a line: A CellTox Green Cytotoxicity Assay to monitor cytotoxicity in HepG2 cells - 0 hour (AID 1224882). Further: nearly all actives have a fitted effect of over 35% in size. A digest of the protocol:
as §6

Experiment [20] is described as follows: A CellTox Green Cytotoxicity Assay to monitor cytotoxicity in HepG2 cells - 40 hour (AID 1224879). Further: nearly all actives have a fitted effect of over 40% in size. A digest of the protocol: as §6
On the % scale 0 is the no-effect control and ±100 the full control effect.

Consider `N#Cc1ccccc1Cl`, for which the call in [1] was inactive. The Potency entry in experiment [2], in experiment [3], in [5], in experiment [6], in experiment [7] and in experiment [8] was “inactive” in each case. Moreover, the Potency entry in experiment [9], in experiment [10], in experiment [11], in experiment [13], in [14] and in experiment [15] was “inactive” each time. Moreover, the Potency result in experiment [16], in experiment [17], in [18] and in experiment [19] was “inactive” in each case. Moreover, the activity change, positive = activation in [4] is 1.91%. The max response in [12] was -1.15%.
Consider `Clc1ccc(-c2ccccc2)cc1`, for which the compound was called inactive in [1]. Further, the Potency result in experiment [2], in [3], in [5], in experiment [6], in [8] and in [10] was “inactive” in each case. In addition, the Potency entry in experiment [11], in experiment [13], in experiment [14], in [15], in experiment [16] and in [17] was “inactive” throughout. In addition, in [19], the Potency result is “inactive”. In experiment [4], the activity change, positive = activation is 3.89%. In [12], the max response is -16.9%.
On to `COc1ccc(/C(=C/C(=O)N2CCOCC2)c2ccc(Cl)cc2)cc1OC`, for which the compound was called inactive in [1]. For the same compound, the Potency result in experiment [2], in [3], in experiment [5], in experiment [7], in experiment [8] and in experiment [9] was “inactive” in each case. Also, the Potency result in experiment [10], in experiment [11], in experiment [13], in [14], in [15] and in experiment [16] was “inactive” throughout. The Potency entry in [17] and in [18] was “inactive” each time. Moreover, the activity change, positive = activation in experiment [4] was -10.9%.
In the case of `O=[N+]([O-])c1ccc(Oc2ccc(C(F)(F)F)cc2[N+](=O)[O-])cc1`, in [1], the compound was classed as inactive. Moreover, the Potency result in experiment [2], in experiment [5], in [7], in experiment [8], in [9] and in experiment [13] was “inactive” throughout. Moreover, the Potency result in [14], in experiment [15], in [16], in [20], in [17] and in experiment [19] was “inactive” each time. Further, the activity change, positive = activation in experiment [4] was -23.5%. The Potency in [6] is 19.5 µM (active); in experiment [10], 19.5 µM (active); in experiment [12], 17.4 µM (active).
Turning to `CC(C)C(=O)Cl`, in experiment [1], the outcome was inactive. The Potency result in [2], in [5], in experiment [6], in [7], in [8] and in experiment [9] was “inactive” in each case. Moreover, the Potency result in experiment [10], in experiment [11], in experiment [13], in [14], in experiment [15] and in experiment [16] was “inactive” in each case. Also, the Potency result in experiment [20], in experiment [17], in [18] and in experiment [19] was “inactive” in each case. In addition, in experiment [4], the activity change, positive = activation is -0.166%. In addition, in experiment [12], the max response was 0.629%.
As to `CCCCCCCCCCBr`, the result in experiment [1] was inactive. For the same compound, the Potency result in [2], in experiment [5], in [6], in [7], in experiment [8] and in [9] was “inactive” in each case. Moreover, the Potency entry in experiment [10], in experiment [11], in experiment [13], in [14], in experiment [15] and in experiment [16] was “inactive” each time. In addition, the Potency entry in experiment [20], in [17], in [18] and in experiment [19] was “inactive” in each case. Also, the activity change, positive = activation in experiment [4] is 1.61%.
For `SCc1ccco1`, the result in experiment [1] was inactive. Moreover, the Potency entry in [2], in experiment [5], in experiment [6], in [7], in experiment [8] and in experiment [9] was “inactive” throughout. Also, the Potency result in [10], in experiment [11], in [13], in experiment [14], in experiment [15] and in experiment [16] was “inactive” in each case. Further, the Potency result in experiment [20], in experiment [17], in experiment [18] and in experiment [19] was “inactive” each time. Also, in [12], the max response was -11.9%.

(Values after PubChem BioAssay (Tox21).)
